Laboratory results published in PubChem BioAssay (NCI).
This is part of a sample that, as a whole, favours compounds with a hit. Of some 79,000 tested, about 15% had one in any assay. Active and inactive are the calls of the source. No stated cut-off is given here; in the data, active means growth inhibition above about 70%; inactive means the rest.

How the values were obtained:
[1] = NCI Yeast Anticancer Drug Screen. Data for the wt1 strain (AID 149);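 further: 0% = growth of vehicle-treated wt1 cultures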; conditions: S. cerevisiae wt1 strain (SPY 50644) growth inhibition, stronger effect = higher value
Outline: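 The wt1 strain was treated with compounds, and growth was compared with vehicle-treated cultures to give inhibition.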

[2] = NCI Yeast Anticancer Drug Screen. Data for the rad50EPP+ strain (AID 151);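 further: 0% = growth of vehicle-treated control cultures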; conditions: S. cerevisiae rad50 mutant strain, stronger effect = higher value
Outline: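 One strain with a rad50 alteration (rad50EPP+) was compound-treated, its growth then compared to that of vehicle controls.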

[3] = NCI Yeast Anticancer Drug Screen. Data for the mgt1 strain (AID 153); conditions: S. cerevisiae mgt1 mutant growth inhibition, stronger effect = higher value
Outline: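 After exposure of the mgt1 yeast mutant to compound, growth was measured and reported as inhibition compared with vehicle controls.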

[4] = NCI Yeast Anticancer Drug Screen. Data for the rad50 strain (AID 155);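 further: 0% = growth of vehicle-only cultures of the same strain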; conditions: S. cerevisiae rad50 strain growth inhibition, stronger effect = higher value
Outline: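 Cells are treated with compound, grown, and their growth is then scored against vehicle-only cultures of the same repair-deficient yeast strain.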

[5] = NCI Yeast Anticancer Drug Screen. Data for the mec2-1 strain (AID 157); conditions: S. cerevisiae mec2-1 strain, stronger effect = higher value
Outline: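 Test agents were screened against the mec2-1 yeast strain, with defined DNA repair or cell cycle alteration. Growth was scored as inhibition against vehicle-only controls.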

[6] = NCI Yeast Anticancer Drug Screen. Data for the rad14 strain (AID 159);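 further: 0% = growth of vehicle-treated control cultures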; conditions: S. cerevisiae rad14 strain growth inhibition, stronger effect = higher value
Outline: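 Readout: yeast growth inhibition, referenced to vehicle-only cultures. Strain bears a defined alteration in DNA damage repair.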

[7] = NCI Yeast Anticancer Drug Screen. Data for the sgs1 mgt1 strain (AID 161);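 further: 0% = growth of cultures given vehicle only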; conditions: S. cerevisiae sgs1 mgt1 strain, stronger effect = higher value
Outline: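 Read-out: growth inhibition vs vehicle controls. Cells: mutant yeast strain deficient in DNA damage repair.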

[8] = NCI Yeast Anticancer Drug Screen. Data for the CLN2oe strain (AID 163);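 further: 0% = growth of vehicle-only control cultures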; conditions: S. cerevisiae CLN2oe strain, stronger effect = higher value
Outline: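 Here, growth inhibition in a cell-cycle-altered yeast strain after compound exposure was quantified against vehicle control growth.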

[9] = NCI Yeast Anticancer Drug Screen. Data for the cln2 rad14 strain (AID 165);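 further: 0% = growth equal to vehicle treated cultures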; conditions: S. cerevisiae cln2 rad14 strain, stronger effect = higher value
Outline: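 Growth of compound-exposed yeast (cln2 rad14 genotype) measured and expressed as inhibition relative to vehicle.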

[10] = NCI Yeast Anticancer Drug Screen. Data for the bub3 strain (AID 167); conditions: S. cerevisiae bub3 mutant strain, stronger effect = higher value
Outline: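 Part of a panel of yeast mutants defective in DNA damage repair or cell cycle regulation. Each strain is grown with compound, and inhibition is calculated relative to solvent-treated cultures.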

[11] = NCI Yeast Anticancer Drug Screen. Data for the wt2 strain (AID 169);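 further: 0% = growth of vehicle-treated yeast cultures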; conditions: S. cerevisiae wt2 strain growth inhibition, stronger effect = higher value
Outline: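 Genetically defined yeast strains from a DNA-repair/cell-cycle panel were used. Compound-exposed yeast growth was measured, and the inhibition was calculated relative to vehicle treatment.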

[12] = NCI Yeast Anticancer Drug Screen. Data for the mlh1 strain (AID 171);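 further: 0% = growth of vehicle-treated control cultures of the same strain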; conditions: S. cerevisiae mlh1 strain growth inhibition, stronger effect = higher value
Outline: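 Here the genetically defined yeast mutant is grown with each compound, and the extent to which its growth falls below that of vehicle-exposed cells is reported.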

[13] = NCI Yeast Anticancer Drug Screen. Data for the sgs1 strain (AID 173);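 further: 0% = growth of vehicle-only control cultures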; conditions: S. cerevisiae sgs1 mutant, stronger effect = higher value
Outline: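 Relative growth inhibition, referenced to vehicle, was determined in a yeast strain with a defined alteration affecting DNA damage repair or cell cycle control after compound exposure.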

[14] = NCI Yeast Anticancer Drug Screen. Data for the mlh1 rad18 strain (AID 175); conditions: S. cerevisiae mlh1 rad18 strain growth inhibition, stronger effect = higher value
Outline: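 In this whole-cell yeast screen, a strain with altered DNA damage repair is challenged with compound, and its growth is measured against matched vehicle-treated controls.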

[15] = NCI Yeast Anticancer Drug Screen. Data for the rad18 strain (AID 177); conditions: S. cerevisiae rad18 mutant growth inhibition, stronger effect = higher value
Outline: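 Screen uses a yeast strain with a defined lesion in DNA damage repair; compound effect is read as loss of growth compared to untreated vehicle cultures.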

[16] = at 5.0 µM (retest, dose inferred, filed as 0.5)
[17] = at 50.0 µM (retest, dose inferred, filed as 5.0)

Measured: growth inhibition

O=S(=O)(O)c1ccc2c(N=Nc3c(O)ccc4ccccc34)cccc2c1
active: [1]; at 100.0 µM 71% | [4]; at 33.0 µM 71% | [4]; [17] 82% | [4]; at 50.0 µM 91.8% | [4]; at 100.0 µM 85% | [5]; at 50.0 µM 83.3% | [5]; at 100.0 µM 84% | [6]; at 100.0 µM 80% | [7]; [17] 70% | [7]; at 50.0 µM 83.2% | [8]; at 100.0 µM 74% | [10]; at 50.0 µM 93.8% | [10]; at 100.0 µM 75% | [11]; at 100.0 µM 74% | [12]; at 100.0 µM 70% | [13]; at 100.0 µM 77% | [14]; [17] 80% | [14]; at 50.0 µM 87.9% | [15]; at 11.0 µM 77% | [15]; at 33.0 µM 87% | [15]; at 100.0 µM 92%
inactive: [1]; at 1.2 µM 0% | [1]; at 3.7 µM 1% | [1]; at 11.0 µM 21% | [1]; at 33.0 µM 50% | [2]; at 1.2 µM -3% | [2]; at 3.7 µM -1% | [2]; at 11.0 µM 17% | [2]; at 33.0 µM 35% | [2]; at 100.0 µM 39% | [3]; at 1.2 µM 0% | [3]; at 3.7 µM 0% | [3]; at 11.0 µM 12% | [3]; at 33.0 µM 37% | [3]; at 100.0 µM 66% | [4]; at 1.2 µM 4% | [4]; at 3.7 µM 14% | [4]; [16] 26% | [4]; at 11.0 µM 56% | [5]; at 1.2 µM 1% | [5]; at 3.7 µM 6% | [5]; [16] 3% | [5]; at 11.0 µM 20% | [5]; at 33.0 µM 38% | [5]; [17] 48% | [6]; at 1.2 µM 1% | [6]; at 3.7 µM 1% | [6]; at 11.0 µM 20% | [6]; at 33.0 µM 40% | [7]; [16] -1% | [8]; at 1.2 µM -1% | [8]; at 3.7 µM -4% | [8]; at 11.0 µM -3% | [8]; at 33.0 µM 14% | [9]; [16] 0% | [9]; [17] -11% | [9]; at 50.0 µM 32.5% | [10]; at 1.2 µM -2% | [10]; at 3.7 µM -1% | [10]; [16] 0% | [10]; at 11.0 µM 23% | [10]; at 33.0 µM 59% | [10]; [17] 55% | [11]; at 1.2 µM -1% | [11]; at 3.7 µM 0% | [11]; at 11.0 µM 13% | [11]; at 33.0 µM 37% | [12]; at 1.2 µM 4% | [12]; at 3.7 µM 4% | [12]; at 11.0 µM 17% | [12]; at 33.0 µM 4% | [13]; at 1.2 µM 2% | [13]; at 3.7 µM 11% | [13]; at 11.0 µM 47% | [13]; at 33.0 µM 67% | [14]; [16] 9% | [15]; at 1.2 µM 4% | [15]; at 3.7 µM 33%

CCN(CC)c1cccc(Nc2nc3ccccc3s2)c1
inactive: [1]; at 1.2 µM 8% | [1]; at 3.7 µM 10% | [1]; at 11.0 µM 6% | [1]; at 33.0 µM 7% | [1]; at 100.0 µM 5% | [2]; at 1.2 µM -9% | [2]; at 3.7 µM 0% | [2]; at 11.0 µM -2% | [2]; at 33.0 µM 1% | [2]; at 100.0 µM 19% | [3]; at 1.2 µM 6% | [3]; at 3.7 µM 6% | [3]; at 11.0 µM 5% | [3]; at 33.0 µM 7% | [3]; at 100.0 µM 7% | [4]; at 1.2 µM 8% | [4]; at 3.7 µM 9% | [4]; [16] -4% | [4]; at 11.0 µM 5% | [4]; at 33.0 µM 7% | [4]; [17] 2% | [4]; at 50.0 µM 1.6% | [4]; at 100.0 µM 7% | [5]; at 1.2 µM 13% | [5]; at 3.7 µM 14% | [5]; [16] -5% | [5]; at 11.0 µM 15% | [5]; at 33.0 µM 16% | [5]; [17] 1% | [5]; at 50.0 µM 7.7%
